Bioassay records as filed in PubChem.
Shown are actives, neighbours in structure and some others; about 6% of the full set was active somewhere.
D3 antag = blocks the human D3 dopamine receptor; 360,000 tested, 2.5% active; max response, negative = inhibition, %; P35462; D3R cells, DiscoveRx beta-arrestin luminescence, antagonist mode; hits give low values; AID 652054; in the data active = max response below about -50%; inconclusive = no clear call, values can overlap the other calls
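Cells plated overnight at 1500 cells/well, then exposed to library compounds with dopamine controls for 90 minutes at 37 degrees C. DiscoveRx reagent added for 30–60 minutes at room temperature; luminescence read, quantitative HTS format.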
D1 antagonist = blocks dopamine activation of the human D1 receptor; P21728; HEK293 TREx D1 cells, calcium flux, dopamine EC80; hits give low values; activity change, negative = inhibition, % at 10 µM; 360,000 tested, 3.2% active; AID 504652; in the data active = activity change below about -30%
Target sequence (P21728 whole entry, looked up): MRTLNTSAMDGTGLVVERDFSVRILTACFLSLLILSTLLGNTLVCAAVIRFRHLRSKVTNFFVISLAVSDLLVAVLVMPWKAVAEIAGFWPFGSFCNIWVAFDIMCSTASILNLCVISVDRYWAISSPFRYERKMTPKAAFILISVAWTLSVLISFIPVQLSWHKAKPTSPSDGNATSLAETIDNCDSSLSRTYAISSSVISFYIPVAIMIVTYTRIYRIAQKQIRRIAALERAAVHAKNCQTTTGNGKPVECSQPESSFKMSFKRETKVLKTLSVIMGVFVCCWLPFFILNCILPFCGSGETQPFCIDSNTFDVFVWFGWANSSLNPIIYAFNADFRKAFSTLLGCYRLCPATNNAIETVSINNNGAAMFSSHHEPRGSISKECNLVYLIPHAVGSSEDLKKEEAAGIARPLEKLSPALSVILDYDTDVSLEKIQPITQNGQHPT
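Cells carrying a force-coupled, tetracycline-inducible human D1 receptor report calcium flux. Each well gets a 10 s baseline, compound with 180 s monitoring, then an EC80 dopamine stimulus with a second 180 s kinetic read.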
D1 agonist = activates the human D1 dopamine receptor | P21728 | HEK293 T-REx D1 cells, calcium flux, agonist mode | activation, % at 2 µM | 360,000 tested, 1% active; in the data active = activation above about 30%
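Inducible HEK293 T-REx D1 cells, force-coupled to calcium signalling, were plated at 4000 cells/well with tetracycline and held overnight at 30 C. After no-wash calcium dye loading, compound-evoked calcium rise over 180 s flagged agonists.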
DRD3 agonist = D3 dopamine receptor (human) agonism. P35462. D3R DiscoveRx beta-arrestin cells, luminescence, 90 min. max activation, %. 410,000 tested, 0.58% active; in the data active = max activation above about 30%
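Cells at 1500/well, incubated overnight, then treated with pinned compounds (dopamine as control) for 90 min at 37 degrees C. DiscoveRx reagent added for 30 - 60 minutes at room temperature; luminescence read.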
D1 potentiator = enhances dopamine response at the human D1 receptor; HEK293 TREx D1 cells, calcium flux, dopamine EC20 potentiation; potentiation, % at 10 µM; 360,000 tested, 0.036% active; in the data active = potentiation above about 30%
Numbers stand for hits.

Screening CSc1nc(C)c(Oc2ccccc2)c(=O)n1C returned D3 antag inactive, D1 antagonist -71, D1 agonist inactive, DRD3 agonist inactive and D1 potentiator inactive.
For Cc1ccc(C)n1-c1c(C(=O)NCC(C)c2ccccc2)sc2ncccc12 (centres undefined) the results were D1 antagonist inactive, D1 agonist inactive, DRD3 agonist inactive and D1 potentiator inactive.
For CCn1cc(S(=O)(=O)c2cc(C)cc(C)c2)c(=O)c2cc(F)c(N3CCN(c4ccccc4)CC3)cc21 the results were D1 antagonist inactive, D1 agonist inactive, DRD3 agonist inactive and D1 potentiator inactive.
Screening COc1ccc(-n2nc([N+](=O)[O-])c(=NCCc3cccc(C)c3)n2O)cc1 returned D3 antag inconclusive, D1 antagonist -35, D1 agonist inactive, DRD3 agonist inactive and D1 potentiator inactive.
Cc1ccc(NC(=O)NNC(=O)C2CC(c3cccnc3)=NO2)cc1 (centres undefined) was read as D3 antag -61.6, D1 antagonist inactive, D1 agonist inactive, DRD3 agonist inactive and D1 potentiator inactive.
COc1ccccc1CNC(=O)Cn1c(=O)nc(-c2ccccc2F)c2cc(Cl)ccc21 was read as D1 antagonist inactive, D1 agonist inactive, DRD3 agonist inactive and D1 potentiator inactive.
`COc1ccc(CCNC(=O)COC(=O)c2ccc(C)s2)cc1OC` gave D3 antag inactive, D1 antagonist -33, D1 agonist inactive, DRD3 agonist inactive and D1 potentiator inactive.
For CC1(C)CC(=O)C2=C(C1)O[C@@]1(CCCCN3C(=O)c4ccccc4C3=O)Cc3ccccc3C2O1 the results were D1 antagonist inactive, D1 agonist inactive and D1 potentiator inactive.
Cc1nc2ncnn2c(N2CCN(C(=O)c3cccc(F)c3)CC2)c1Cc1ccccc1 was read as D3 antag inactive, D1 antagonist -91, D1 agonist inactive, DRD3 agonist inactive and D1 potentiator inactive.
For CC(=O)Cc1nsc(NC(=O)c2ccc(-c3ccc(Cl)cc3Cl)o2)n1 the results were D3 antag inactive, D1 antagonist -31, D1 agonist inactive, DRD3 agonist inactive and D1 potentiator inactive.
CCOC(=O)c1cnc2ccc(Cl)cc2c1Nc1ccc(OCC)cc1 was read as D1 antagonist -58, D1 agonist inactive, DRD3 agonist inactive and D1 potentiator inactive.
Nc1ccc(N2CCN(c3cccc(Cl)c3)CC2)cc1 was read as D3 antag inactive, D1 antagonist inactive, D1 agonist inactive, DRD3 agonist inactive and D1 potentiator inactive.
O=S(=O)(Nc1ccc(N=Nc2ccccc2)cc1)c1ccccc1 was read as D3 antag -52.2, D1 antagonist inactive, D1 agonist inactive, DRD3 agonist inactive and D1 potentiator inactive.
Screening COc1ccccc1CNc1ccc(-c2nc(C)no2)cc1[N+](=O)[O-] returned D1 antagonist inactive, D1 agonist inactive, DRD3 agonist inactive and D1 potentiator inactive.
Screening Brc1ccccc1OCCCN1CCCCCC1 returned D3 antag -82, D1 antagonist -60, D1 agonist inactive, DRD3 agonist inactive and D1 potentiator inactive.
Screening C/C(=N\OCC(=O)OCC(=O)NC(=O)c1ccccc1)c1ccc2c(c1)OCO2 returned D3 antag inactive, D1 antagonist -40, D1 agonist inactive, DRD3 agonist inactive and D1 potentiator inactive.
Cc1ccc(C)c(NC(=O)CN2CCCN(Cc3cccc(Cl)c3)S2(=O)=O)c1 was read as D1 antagonist -79, D1 agonist inactive, DRD3 agonist inactive and D1 potentiator inactive.
`Cc1cccc(CN2CCN(CC(=O)NCc3ccc(Cl)cc3)C2=O)c1` gave D1 antagonist inactive, D1 agonist inactive, DRD3 agonist inactive and D1 potentiator inactive.
For Cc1nc(N2CCN(Cc3ccccc3)CC2)nc2c1C(=O)CC(c1ccco1)C2 (centres undefined) the results were D3 antag -52.8, D1 antagonist -32.2, D1 agonist inactive, DRD3 agonist inactive and D1 potentiator inactive.
Cc1ccc(C(=O)c2cc3c(cc2N)OCCO3)cc1 was read as D3 antag inactive, D1 antagonist -76.1, D1 agonist inactive, DRD3 agonist inactive and D1 potentiator inactive.
COc1ccc(CCNC(=O)c2ccc3c(c2)CCN3S(=O)(=O)c2ccc(C)cc2)cc1OC was read as D1 antagonist inactive, D1 agonist inactive, DRD3 agonist inactive and D1 potentiator inactive.
For COc1ccc(OC)c(N2C(=O)CC(Cc3ccc(Cl)cc3)C2=O)c1 (centres undefined) the results were D3 antag inactive, D1 antagonist inactive, D1 agonist inactive, DRD3 agonist inactive and D1 potentiator inactive.
CCc1c(C)nc(SCC(=O)N2CCN(c3ccccc3OC)CC2)[nH]c1=O was read as D3 antag inactive, D1 antagonist inactive, D1 agonist inactive, DRD3 agonist inactive and D1 potentiator inactive.
CCCCOc1ccc(S(=O)(=O)NCc2csc(-c3ccc(OC)cc3)n2)cc1 was read as D1 antagonist inactive, D1 agonist inactive, DRD3 agonist inactive and D1 potentiator inactive.
For CSc1ccc(CCNC(=O)C(C)n2nc(C)c3sc4ccccc4c3c2=O)cc1 (centres undefined) the results were D1 antagonist inactive, D1 agonist inactive, DRD3 agonist inactive and D1 potentiator inactive.
`COc1ccc(/C(C)=N/Nc2nc(C)cc(-c3ccccc3)n2)cc1` gave D3 antag inactive and DRD3 agonist 48.
Screening COc1ccc(N2CCN(S(=O)(=O)c3ccc(C4CCCCC4)cc3)CC2)cc1 returned D1 antagonist inactive, D1 agonist inactive, DRD3 agonist inactive and D1 potentiator inactive.
`COC(=O)c1ccc(COc2cc(O)c3c(c2)OC(C)(C)CC3=O)cc1` gave D3 antag inactive, D1 antagonist -35, D1 agonist inactive, DRD3 agonist inactive and D1 potentiator inactive.
`O=C(Nc1ccc2oc(-c3cccnc3)nc2c1)c1ccc(-c2ccccc2OC(F)(F)F)o1` gave D1 antagonist inactive, D1 agonist inactive, DRD3 agonist inactive and D1 potentiator inactive.
For COc1ccc(-c2c3c(cc(C)[n+]2[O-])oc2ccc(OC)cc23)cc1 the results were D3 antag inactive, D1 antagonist -30, D1 agonist inactive, DRD3 agonist inactive and D1 potentiator inactive.
`CN(C1CCCCC1)S(=O)(=O)c1ccc2c(c1)c(=O)c(C(=O)N1CCN(c3ccccc3)CC1)cn2C` gave D1 antagonist inactive, D1 agonist inactive, DRD3 agonist inactive and D1 potentiator inactive.
For NS(=O)(=O)c1ccc(N/N=C/C=C/c2ccccc2[N+](=O)[O-])cc1 the results were D3 antag inactive, D1 antagonist inactive, D1 agonist inactive, DRD3 agonist inactive and D1 potentiator inactive.
For CCC(=O)N/C=C/n1cnc2cc(C(F)(F)F)ccc21 the results were D3 antag inactive, D1 antagonist inactive, D1 agonist inactive, DRD3 agonist inactive and D1 potentiator inactive.
